# PubChem BioAssay (NCATS)
# Results filed as inconclusive are left out. Unmarked numbers belong to inactive results. Active and inactive are the calls of the source. Calls come from the whole dose curve; as a rule, active = well fitted inhibition curve with a large enough effect; inconclusive = small, poorly fitted or top-dose-only effect; inactive = flat fitted curve, though single readings scatter.
# Molecular target: Calcium and integrin-binding protein 1 (Homo sapiens) (UniProt Q99828)
# Assay: Primary qHTS for Identification of Calcium Integrin Binding Protein 1 (CIB1) Competitor (AID 1508620);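 for activity change, negative = inhibition: GST tagged CIB1 binding a fluorescein labelled alphaIIb integrin peptide tracer; top concentration of the series differs between compounds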
# Conditions: CIB1-GST / FITC-alphaIIb peptide fluorescence polarization; series mostly up to 114 µM; activity change, negative = inhibition: at the top concentration
# Method in brief: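 Fluorescence polarization competition: CIB1-GST (1 uM final) preincubated with compound 15 min at room temperature, then FITC-labeled alphaIIb peptide (100 nM final) added for another 15 min. Polarization read at Ex 480/Em 540.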
# % is set by controls: 0 for no effect and ±100 for the full control effect; potency is the fitted concentration of half-maximal effect.
# Calcium and integrin-binding protein 1 (Homo sapiens), sequence (Q99828 whole entry, looked up): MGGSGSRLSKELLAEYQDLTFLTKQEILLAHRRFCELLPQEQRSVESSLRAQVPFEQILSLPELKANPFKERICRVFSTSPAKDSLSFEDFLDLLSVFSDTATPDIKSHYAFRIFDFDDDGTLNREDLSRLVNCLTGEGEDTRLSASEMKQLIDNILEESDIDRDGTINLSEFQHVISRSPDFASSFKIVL
Compound,"activity change, negative = inhibition [%]",Potency
Fc1cnc(-c2ccccc2C(F)F)nc1NCC1CCN(c2cnccn2)C1 (stereo not given),-2.93,
Cc1occc1-c1ccc2ncnc(NCc3ncc[nH]3)c2c1,-2.18,
CC(=O)Nc1ccc(-c2csc(N3CCC(C(N)=O)CC3)n2)cc1,-2.3,
O=C1c2ccccc2NC(c2ccc(Br)o2)N1O (stereo not given),-8.79,
Cc1cnc(-c2ccccc2C(C)C)nc1NCc1ccc(C2CCCNC2)cc1 (stereo not given),0.936,
CC(=O)Nc1sc2c(c1-c1nc3ccccc3s1)CCN(C1COC1)C2,,14.1 µM (active)
NC(=O)C1CCN(c2nc(-c3cccc(C(F)(F)F)c3)cs2)CC1,3.18,
COc1cccc(-c2csc3ncnc(Sc4nnnn4C)c23)c1,5.53,
O=C(NCCc1ccc2c(c1)OCO2)c1cc2sccc2[nH]1,2.97,
Cc1ccc(OCCn2c(CCNC(=O)c3cccc(Br)c3)nc3ccccc32)cc1,7.46,
Cc1ccc(CNc2ccc(N3CCN(C(=O)OC(C)(C)C)CC3)cc2)cc1,0.537,
Oc1cc(-c2ccc(N3CCCCC3)nc2)cc2cccnc12,-3.03,
COc1ccc(C2Nc3ccccc3C(=O)N2Cc2cccnc2)cc1COc1ccc(NC(C)=O)cc1 (stereo not given),1.98,
FC(F)(F)c1cccc(N2CCN(C(=S)Nc3nccc4ccccc34)CC2)c1,1.49,
C#CCOc1cc(C2=Nn3c(nnc3-c3cccc(OCC(C)=O)c3)SC2)ccc1OC,-2.43,
O=C1CCCC2=C1C1(CCC1)N=C(Nc1nc3ccccc3o1)N2,-22.2,
Nc1cccc(OCCn2c(CCNC(=O)C3CCCCC3)nc3ccccc32)c1,-5.11,
COc1ccc(-c2nnc3n2N=C(c2cccc(OC)c2)CS3)cc1,0.504,
O=C(NCc1ccc(Cl)c(Cl)c1)Nc1nnc(-c2ccncc2)s1,56.5,
Nc1ccccc1S(=O)(=O)Nc1cccc2cccnc12,-8.97,

Compound,"activity change, negative = inhibition [%]",Potency
Cn1c2cc(C(=O)O)sc2c2cnn(Cc3ccccc3F)c(=O)c21,-1.69,
CCOc1ccc(CCNC(=O)C2(c3ccccc3)CC2)cc1OCC,11.9,
COc1ccc(C2Nc3ccccc3C(=O)N2Cc2ccc(-c3ccccc3)cc2)cc1COc1ccc(NC(C)=O)cc1 (stereo not given),0.528,
Cc1nc(SCC(=O)c2ccc(F)cc2)n[nH]1,-0.986,
COc1ccccc1NC(=O)C1=C(C)NC(Nc2nc3ccccc3o2)=NC1c1ccccc1Br (stereo not given),5.63,
Cc1ccc(OCCn2c(CCNC(=O)c3ccc(C(F)(F)F)cc3)nc3ccccc32)cc1,-1.97,
Cc1cc(N[S+](=O)([O-])c2ccc3c(c2)CCC(=O)N3C)ccc1F,-2.74,
O=C1Nc2cccc(Cl)c2/C1=C\c1cc(Cl)c(O)c(Cl)c1,-8.16,
O=c1[nH]c2ccc(S(=O)(=O)N3CCN(S(=O)(=O)c4ccc5c(c4)OCCO5)CC3)cc2[nH]c1=O,1.62,
FC(F)(F)c1ccccc1-c1nc(NCc2ccc(-c3ccc(Cl)cc3)cc2)c2ccccc2n1,4.41,
CCOC(=O)c1cccc(-n2cnc(/C=C3\NC(=O)N(CC(=O)O)C3=O)c2)c1,16.2,
Cc1ccccc1C(=O)N1CCc2cc(-c3nc(NC(=O)Cc4ccccc4)sc3C)ccc21,1.5,
O=[N+]([O-])c1cccc(S(=O)(=O)N2CCN(S(=O)(=O)c3ccc4c(c3)OCCO4)CC2)c1,-4.4,
O=C(O)c1ccc(CSc2nnc(-c3cccc([S+](=O)([O-])NC4CCCC4)c3)n2-c2ccccc2)cc1,-3.25,
Cn1nnnc1Sc1ncnc2scc(-c3ccccc3[N+](=O)[O-])c12,1.22,
Oc1cccc2cc(Nc3ccccc3)cnc12,-22.5,
Brc1ccc(-c2ccc(C3Nc4cccc5cccc(c45)N3)o2)cc1,-20.5,
Cc1ccc(-c2cnn(CC(=O)N(C)C(C)c3ccco3)c(=O)c2)cc1 (stereo not given),-2.61,
CN(C)CC(=O)NC1CCCc2c1cnn2-c1ccc(F)cc1F (stereo not given),0.923,
COc1ccc(NS(=O)(=O)c2ccc3c(c2)CCC(=O)N3)cc1,7.41,
